# Measured values from PubChem BioAssay (NCI).
# Where “and” joins values, the source holds several entries; their conditions need not be identical. Equal values may be shown once. Compounds without any hit were thinned out: in the full panel of roughly 79,000, 15% have a hit. Calls of active or inactive are those of the source. Cut-off read from the data, not from the text of the source: active = growth inhibition above about 70%; inactive = the rest.
# Assay: NCI Yeast Anticancer Drug Screen. Data for the bub3 strain (AID 167)
# Conditions: S. cerevisiae bub3 mutant strain, at 50.0 µM, active compounds read high
# Procedure, shortened: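 Compounds were applied to a genetically altered yeast strain carrying a cell-cycle control defect. Growth inhibition was scored against vehicle-treated controls.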
row,Structure (SMILES),growth inhibition
1,Nc1ccccc1C(=O)Oc1ccccn1,-8.85% (inactive)
2,COc1ccc2c(c1O)-c1cc(O)cc3c1C(C2)NCC3 (stereo not given),8.65% (inactive)
3,CN1CCCC(OC(=O)C(c2ccccc2)C2(O)CCCC2)C1 (stereo not given),-1.85% (inactive)
4,NC(=O)c1ccc(NN=O)nc1,-2.85% (inactive)
5,CC(=O)[O-].[Ni].c1ccc(/C(=N\Nc2ccccn2)c2ccccn2)cc1,-4.6% (inactive)
6,[N-]=[N+]=CC(=O)OCC(N)C(=O)O (stereo not given),-6.7% (inactive)
7,CCN1C2CCC1CC(=O)C2,-14.2% (inactive)
8,C[CH2][Sn]([CH2]C)([O]C(=O)c1ccc(F)cc1)[O]C(=O)c1ccc(F)cc1,15.2% (inactive)
9,CCCN=Cc1ccccc1O.CCCN=Cc1ccccc1O.[Ni],4.85% (inactive)
10,C#CCOC(C(=O)OC1CCN(C)CC1)(c1ccccc1)c1ccccc1,0.3% (inactive)
11,CCOC(CNC(=O)c1ccc(S(=O)(=O)F)cc1)OCC,42.8% (inactive)
12,NS(=O)(=O)c1ccc([As]=O)cc1 (stereo not given),-48.1% (inactive)
13,CSCCC(N)P(C)(=O)O (stereo not given),-46.1% (inactive)
14,NC1(O)C(=O)NC(=O)NC1=O,-4.05% (inactive)
15,COc1cc(C2CNCc3cc(OC)c(O)cc32)ccc1O (stereo not given),-9.85% (inactive)
16,O=[N+]([O-])c1cc(/C=N\NC(=S)NC2CN3CCC2CC3)ccc1Cl (stereo not given),4.8% (inactive)
17,NC(=NC(c1ccccc1)c1ccccc1)N[N+](=O)[O-],7.45% (inactive)
18,COc1ccc(NC(=O)C(=O)C(CC2C(=O)NC(=S)NC2=O)C(=O)c2ccc3ccccc3c2)c([N+](=O)[O-])c1 (stereo not given),31.2% (inactive)
19,CCOC(=O)/C(=C/c1ccc[nH]1)P(=O)(OCC)OCC,6.6% (inactive)
20,O=C(O)C1C2Cc3ccccc3C21 (stereo not given),-20.3% (inactive)

row,Structure (SMILES),growth inhibition
1,N=C(N)c1nn[nH]n1,-7.05% (inactive)
2,O=P(O)(O)C(O)c1ccccc1 (stereo not given),-19.2% (inactive)
3,O=P1(C(Cl)Cl)OCCCO1,-0.15% (inactive)
4,COc1cccc(N2C(=O)C3C(C2=O)C2(Cl)C(Cl)=C(Cl)C3(Cl)C2(Cl)Cl)c1 (stereo not given),19.4% (inactive)
5,COC(C)CCOC(=O)Cc1ccccc1 (stereo not given),13.4% (inactive)
6,N#CC(C#N)=Cc1ccc(Cl)cc1,-8.1% (inactive) and 0.15% (inactive)
7,Cc1ccc(-n2cnc3c(N(CCCl)CCCl)ncnc32)cc1,23.5% (inactive)
8,CCCC1CC=CCC12C(=O)NC(=O)NC2=O (stereo not given),0.5% (inactive)
9,N#Cc1ccc(CCl)cc1,2.95% (inactive)
10,O=S(=O)(O)O/N=C(\Cc1ccccc1)SC1OC(CO)C(O)C(O)C1O (stereo not given),-0.75% (inactive)
11,Cc1nc2ccc(Br)cc2c(=O)n1-c1ccc(N)cc1,-8.2% (inactive)
12,Cc1cccc(C=NCCOCCOCCN=Cc2cccc(C)c2O)c1O.[Ni],-19.6% (inactive)
13,CCC1(CCNC(=O)CNC(C)=O)C(=O)NC(=O)NC1=O,10.9% (inactive)
14,CN1CCOC(c2ccccc2)c2ccsc2CC1 (stereo not given),9.4% (inactive)
15,O=NN1CCNCC1,-5.9% (inactive) and -6.1% (inactive)
16,CN1C(=O)NC(C)(c2cccc(N(CCCl)CCCl)c2)C1=O (stereo not given),-13.9% (inactive)
17,CC1(CCl)COP(=O)(NN)OC1 (stereo not given),12% (inactive)
18,CCOC(=O)/C=C1\Nc2ccccc2C(c2ccccc2)=NC1OC(C)=O (stereo not given),-13.7% (inactive)
19,O=C(N=[C-]c1ccc[oH+]1)c1cccnc1.O=C(N=[C-]c1ccc[oH+]1)c1cccnc1.[Ni+2],-31.8% (inactive)
20,O=c1oc2cc(O)ccc2c(O)c1C(c1ccccn1)c1c(O)c2ccc(O)cc2oc1=O,-17.4% (inactive)
